Screening data: PubChem, The Scripps Research Institute Molecular Screening Center
The list is not random: actives were taken first. Their share in the collection is about 3.4%.
PAFAH2 FP inh: inhibitors of human PAFAH2. recombinant PAFAH2, FP-rhodamine activity probe, fluorescence polarization. inhibition, % at 3.39 µM. 0.99% of 340,000 active. AID 492956;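 active = inhibition above the mean over all tested compounds plus 3 SD, cut at about 30% in these data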;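 note: inhibitors block probe labeling of enzyme so polarization drops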
PAFAH1B2 inh: inhibitors of human PAFAH1B2; P68402; recombinant PAFAH1B2, FP-rhodamine activity probe, fluorescence polarization; inhibition, % at 3.39 µM; 1.2% of 340,000 active;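 active = inhibition above the mean of all tested compounds plus 3 SD, cut at about 24% in these data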
Target sequence (P68402 whole entry, looked up): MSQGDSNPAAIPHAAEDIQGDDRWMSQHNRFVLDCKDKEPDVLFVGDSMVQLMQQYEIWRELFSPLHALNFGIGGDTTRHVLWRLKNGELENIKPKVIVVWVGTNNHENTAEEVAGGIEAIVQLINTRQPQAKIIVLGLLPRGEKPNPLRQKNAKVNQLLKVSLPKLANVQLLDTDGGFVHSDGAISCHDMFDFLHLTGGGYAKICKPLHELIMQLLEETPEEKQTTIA
PAFAH1B3 inh: PAFAH1B3 (human) inhibition; Q15102; recombinant PAFAH1B3, FP-rhodamine probe, fluorescence polarization; inhibition, % at 3.39 µM; 0.28% of 340,000 active; AID 492972;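 active = inhibition above the screen-wide average of all tested compounds plus 3 SD, cut at about 25% in these data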
PP1 inh: counter-screen for PP5 inhibitors: inhibitors of human PP1-alpha. purified PP1alpha, OMFP fluorescence. P62136. 0.9% of 320,000 active. inhibition, % at 6.7 µM;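 active = inhibition above the mean inhibition of all tested compounds plus 3 SD, computed separately for each screening campaign, cut at about 15% in these data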
Target sequence (P62136 whole entry, looked up): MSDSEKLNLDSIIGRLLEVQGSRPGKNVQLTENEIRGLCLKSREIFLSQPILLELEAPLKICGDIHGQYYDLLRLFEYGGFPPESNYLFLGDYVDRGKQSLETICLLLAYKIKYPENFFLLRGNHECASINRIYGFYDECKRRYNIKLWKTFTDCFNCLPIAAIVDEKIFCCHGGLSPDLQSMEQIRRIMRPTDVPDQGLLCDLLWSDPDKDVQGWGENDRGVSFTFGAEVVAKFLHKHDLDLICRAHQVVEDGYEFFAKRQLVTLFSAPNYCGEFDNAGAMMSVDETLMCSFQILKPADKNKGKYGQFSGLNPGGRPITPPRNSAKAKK
pPAFAH FP inh: inhibitors of human plasma PAF acetylhydrolase (pPAFAH). Q13093. recombinant pPAFAH, FP-rhodamine probe fluorescence polarization. inhibition, % at 3.39 µM. 1.5% of 330,000 active. AID 463082;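 active = inhibition above the mean inhibition across the screen plus 3 SD, cut at about 25% in these data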;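 note: inhibitors block binding of the rhodamine activity-based probe so polarization drops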
PP5 inh: inhibitors of human protein phosphatase 5 (PP5) | AID 1987 | inhibition, % at 6.7 µM | P53041 | purified PP5c, OMFP substrate fluorescence | 0.18% of 320,000 active;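 active = inhibition above the campaign's mean inhibition across all tested compounds plus 3 SD, cut at about 9.5% in these data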
Hits are given with their value; – = inactive; · = no result shown.

SMILES | PAFAH2 FP inh | PAFAH1B2 inh | PAFAH1B3 inh | PP1 inh | pPAFAH FP inh | PP5 inh
C[C@H]1COC(=O)CCCC/C=C\C[C@H](CC(=O)N(CCO)Cc2ccccc2)C(=O)N1 | – | – | – | · | – | ·
Cc1onc(C(=O)Nc2ccc(OC(F)(F)F)cc2)c1[N+](=O)[O-] | – | – | – | – | – | –
Cn1c(-c2ccc(Br)o2)nc2cc(Br)ccc21 | – | – | – | – | – | –
CC(C)CNc1nc2c(c(=O)n(C)c(=O)n2C)n1Cc1cccc(Br)c1 | – | – | – | – | – | –
COc1cc(CNc2ccc(N3CCCC3)cc2)ccc1OCc1ccccc1 | – | – | – | – | 29.3 | –
O=C(c1ccc2c(=O)n(Cc3ccc(Cl)cc3)c(=S)[nH]c2c1)N1CCOCC1 | – | – | – | – | – | –
CCN(CC(=O)NCc1cccs1)C(=O)CCCOc1ccc(C(C)(C)C)cc1 | – | 25 | – | – | – | –
Cc1ccc(C(=O)NCC(=O)OCC(=O)c2ccc(Cl)s2)cc1 | – | – | – | – | – | –
C/C=C/C(=O)OCC(=O)Nc1cccc(S(=O)(=O)NC2=NCCCCC2)c1 | – | – | – | – | – | –
CCC(NC(=O)c1ccccc1NC(=O)c1ccco1)C(=O)NC1CCCCC1 (stereo not drawn) | – | – | – | – | – | –
CC1Sc2ccc(C(=O)OCc3ccccc3Cl)cc2NC1=O (stereo not drawn) | – | – | – | – | 29.3 | –
CC1SC(=S)N(c2ccc(N(C)C)cc2)C1=O (stereo not drawn) | – | – | – | – | 29 | –
O=[N+]([O-])c1ccc(S(=O)(=O)NCC(c2ccco2)N2CCc3ccccc3C2)cc1 (stereo not drawn) | – | – | – | – | – | –
CC(C)(c1ccc(O)c([N+](=O)[O-])c1)c1ccc(O)c([N+](=O)[O-])c1 | – | 26 | – | · | · | ·
COc1cccc(=O)c2c(C)n(-c3cc(C)cc(C)c3)c(C)c12 | 58.8 | – | – | – | – | –
Cc1ccccc1C(=O)OCn1nnc2ccccc2c1=O | – | – | – | – | – | –
Cc1cc(C(=O)OCC(=O)NC2CC2)ccc1[N+](=O)[O-] | – | – | – | – | – | –
CC(CCc1ccco1)NC(=O)CCc1nnc2ccc(NCc3ccccc3Cl)nn12 (stereo not drawn) | – | – | – | – | – | –
Cc1ccc(NC(=O)COC(=O)c2c(C)nn(-c3ccccc3)c2C)cc1 | – | – | – | – | – | –
CCCC(=O)Nc1nc(C)c(-c2csc(Nc3cc(OC)ccc3OC)n2)s1 | – | – | – | – | 29 | –
O=S(=O)(Cc1ccc(Cl)cc1)Oc1ccc(Cl)cc1 | – | 25 | – | · | · | ·
Cc1ccc(-c2nc(Nc3ccc(O)cc3)c3ccccc3n2)cc1 | – | – | – | – | 26 | –
CC(=O)N1CCN(c2nc(-c3ccco3)c3c(c2C#N)CC(C)(C)SC3)CC1 | – | – | – | – | – | –
O=C(OCCN1CCCCC1)c1ccccc1Br | – | – | – | – | – | –
O=C(COC(=O)CCC1CCCC1)Nc1ccccc1OC(F)F | – | – | – | – | 29 | –
SMILES | PAFAH2 FP inh | PAFAH1B2 inh | PAFAH1B3 inh | PP1 inh | pPAFAH FP inh | PP5 inh
COC(=O)c1sc(-c2ccc(C(C)(C)C)cc2)cc1NC(=O)c1ccccc1C(=O)O | – | – | – | – | – | –
O=S(=O)(NCCc1ccccc1)c1ccc(Br)cc1 | – | 27.6 | – | – | – | –
O=C(/C=C/c1ccco1)NC(=S)Nc1ccccc1 | – | – | – | – | – | –
CCOC(=O)c1ccc(N2C(=O)CC(N3CCN(Cc4ccccc4)CC3)C2=O)cc1 (stereo not drawn) | – | – | – | – | – | –
COC(=O)Cc1cc(=O)[nH]c(Nc2nc3ccccc3o2)n1 | – | – | – | – | 27.5 | –
CC(=O)c1cc(O)c2ccccc2c1O | – | – | – | – | 26 | –
Cc1ccccc1N=Cc1cc2c(cc1O)OC(N)=C(C#N)C2c1ccccc1 (stereo not drawn) | – | – | – | – | 26.2 | –
COc1cccc(C(=O)OCC(=O)NCCNC(=O)COC(=O)c2cccc(OC)c2OC)c1OC | – | – | – | – | – | –
NC(=O)/C(N=Nc1ccccc1)=N/Nc1ccccc1 | – | – | – | – | – | –
CCOc1ccc(/C=C/c2nc(C#N)c(NCCCN(C)C)o2)cc1 | – | – | – | – | – | –
O=C(O)c1cc(NS(=O)(=O)c2ccc(F)cc2)cc(NS(=O)(=O)c2ccc(F)cc2)c1 | 32 | 42 | – | · | – | ·
COc1ccc(CNC(=O)CCn2c(=O)[nH]c3ccccc3c2=O)cc1 | – | – | – | – | – | –
C(=C\c1ccco1)/c1ccc2ccccc2n1 | · | · | · | – | 26 | –
CN(C(=O)COC(=O)c1cncc(Br)c1)C1CCCCC1 | – | – | – | · | – | ·
N=c1n(CCO)c2ccccc2n1CCN1CCCCC1 | – | – | – | – | – | –
O=C(CN(Cc1ccco1)C(=O)CNS(=O)(=O)c1ccc(Cl)cc1)NCc1ccc(F)cc1 | – | 25.6 | – | – | – | –
Cc1ccc(/C(N)=N/OC(=O)c2cccc(F)c2)cc1 | – | – | – | – | – | –
O=C(COC(=O)c1ccc([N+](=O)[O-])s1)Nc1ccccc1 | 81.1 | – | 34.0 | – | – | –
O=C(CCc1nnc(CCCc2ccccc2)o1)NCCc1ccco1 | – | – | – | – | – | –
C#CCn1c(-c2cccs2)nc2ccccc21 | – | – | – | – | – | –
CC(C)(c1ccccc1)c1ccc(OCCN2CCOCC2)cc1 | – | – | – | – | 27 | –
COc1cccc(NC(=O)COC(=O)CC2CC3CCC2C3)c1 (stereo not drawn) | 78 | – | – | · | 34 | ·
COc1ccc(NC(=O)CN2CCN(S(=O)(=O)c3ccc(Br)cc3)CC2)c(OC)c1 | – | – | – | – | – | –
O=C(O)CCc1ccc(-c2cccs2)n1CCc1ccccc1 | – | – | – | – | 33.6 | –
C=CCOn1c(=O)c(-c2ccc(OC)cc2)[n+]([O-])c2ccccc21 | – | – | – | – | 32.8 | –
COc1cc([N+](=O)[O-])cc(/C=N/NC(=O)c2ccc(NC(=O)c3ccc(C)cc3)cc2)c1O | – | – | – | · | · | ·
Oc1nc(-c2ccc(Br)cc2)n2ccncc12 | – | – | – | – | – | –
Cc1cccc(N(C)C(=O)COc2cc(=O)n(C)c3ccccc23)c1 | – | – | – | – | 34 | –
COc1ccc(/C=C/c2nc3sc4c(c3c(=O)o2)CCC4)cc1 | – | – | – | – | – | –
Cc1cc(-c2nnc(SCC(=O)Nc3nc(-c4ccccc4)cs3)o2)no1 | – | – | – | – | 30 | –
